Sampled rows, rich in hits. Any-hit rate of the full collection: about 21%.
TDP1 cell CPT: growth inhibition of DT40 Tdp1-/-;hTDP1 cells with camptothecin (screen for TDP1 inhibitors) | chicken DT40 Tdp1-/-;hTDP1 cells + 20 nM CPT, ATP luminescence, 48 h | Potency, µM (highest dose often 46.2 µM), hits mostly inhibitors | 420,000 tested, 12% active | AID 686979; also: nearly all actives have a fitted effect of over 55% in size
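Chicken DT40 Tdp1-/- cells complemented with human TDP1, 400 cells/well, exposed to compounds plus 20 nM camptothecin for at least 48 h at 37 C; viability read as ATP content by CellTiter-Glo luminescence.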
TDP1 cell noCPT: qHTS for Inhibitors of human tyrosyl-DNA phosphodiesterase 1 (TDP1): qHTS in cells in absence of CPT; DT40 Tdp1-/- hTDP1 cells, no CPT, ATP luminescence, 48 h; 420,000 tested, 15% active; Potency, µM (highest dose often 46.2 µM), most hits filed as inhibitors; also: nearly all actives have a fitted effect of over 55% in size
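Readout: luminescence from CellTiter-Glo after 30 min in the dark at RT. Cells: DT40 Tdp1-/- with stable hTDP1, 400/well. Exposure: compounds alone, ≥48 hr, 37 °C.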
D3 ag: D3 dopamine receptor (human) agonism; D3R DiscoveRx beta-arrestin cells, luminescence, 90 min; max activation, %; 410,000 tested, 0.58% active; P35462; AID 652048; in the data active = max activation above about 30%
Target sequence (P35462 whole entry, looked up): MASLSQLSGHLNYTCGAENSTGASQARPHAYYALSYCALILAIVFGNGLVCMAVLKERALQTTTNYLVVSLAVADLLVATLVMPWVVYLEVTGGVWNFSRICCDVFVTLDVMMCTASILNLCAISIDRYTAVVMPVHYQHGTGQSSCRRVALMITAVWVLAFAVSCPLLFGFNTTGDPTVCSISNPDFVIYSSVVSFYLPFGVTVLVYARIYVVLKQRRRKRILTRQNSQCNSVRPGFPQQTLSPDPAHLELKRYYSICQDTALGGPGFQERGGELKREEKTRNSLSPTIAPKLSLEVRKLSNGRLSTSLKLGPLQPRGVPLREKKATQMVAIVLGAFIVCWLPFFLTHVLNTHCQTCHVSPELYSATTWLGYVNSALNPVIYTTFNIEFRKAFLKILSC
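Agonist mode: compounds and dopamine controls were applied to plated cells for 90 min at 37 degrees C after an overnight attachment at 1500 cells/well. Luminescent read-out followed 30 - 60 minutes at room temperature with DiscoveRx detection reagent.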
D3 antag: antagonists of human D3 dopamine receptor; P35462; D3R cells, DiscoveRx beta-arrestin luminescence, antagonist mode; stronger effect = lower value; max response, negative = inhibition, %; 360,000 tested, 2.5% active; AID 652054; in the data active = max response below about -50%; inconclusive = no clear call, values can overlap the other calls
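Cells plated overnight at 1500 cells/well, then exposed to library compounds with dopamine controls for 90 minutes at 37 degrees C. DiscoveRx reagent added for 30–60 minutes at room temperature; luminescence read, quantitative HTS format.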
ClpP mod: qHTS Assay for Activators of ClpP; ATP-dependent Clp protease proteolytic subunit (Bacillus subtilis (strain 168)), P80244; purified B. subtilis ClpP, FRET peptide cleavage, 20 min; Potency, µM (titrated, usually from 57.5 µM); 340,000 tested, 1.9% active; AID 651965, 2013; active = well fitted falling curve with a large enough effect; inconclusive = small, poorly fitted or top-dose-only effect; inactive = no such curve, though single readings can be large or run the other way; also: the source files actives as falling curves though it sought activators and does not explain the sign; nearly all actives have a fitted effect of over 65% in size
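ClpP 10 microg/mL final, pH 8 Tris/KCl buffer with BSA, glycerol, Tween-20; compound pinned in; FRET-FV substrate; RT 20 min; Ex320/Em430; ΔFRET vs ADEP 5.8 microM, DMSO, no enzyme.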
IL-1B inflam inh: blocks inflammasome-driven IL-1 beta release | THP-1 LPS/ATP IL-1B secretion, AlphaLISA, 16 h; stronger effect = lower value | activity change, % at 57.5 µM | 360,000 tested, 4.7% active | AID 743279; in the data active = activity change below about -50%; inconclusive = mostly about -30% to -49%
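THP-1 cells pretreated 1 hr with compounds (up to 57.5 uM final), then stimulated with LPS (250 ng/mL final) plus ATP (1.25 mM final); secreted IL-1B measured by AlphaLISA after 16 hr, decreased signal indicating inhibition.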
Hits are given with their value; . = inactive; ? = inconclusive; / = no result given. Unless noted, calls follow the shape of the dose curve; as a rule, active = well fitted inhibition curve with a large enough effect; inconclusive = small, poorly fitted or top-dose-only effect; inactive = flat fitted curve, though single readings scatter.

SMILES | TDP1 cell CPT | TDP1 cell noCPT | D3 ag | D3 antag | ClpP mod | IL-1B inflam inh
CN(C(=O)COC(=O)c1c2c(nc3ccccc13)CCCC2)c1c(N)n(Cc2ccccc2)c(=O)[nH]c1=O | . | . | . | . | / | -54
COc1cc(OC)c(NC(=S)Nc2cccc(C(C)=O)c2)cc1Cl | . | ? | . | -60 | . | .
CCOc1ccc(-c2nc(CSCC(=O)NC3CCCc4ccccc43)c(C)o2)cc1 (stereo not drawn) | 17.8µM | ? | . | . | ? | -76.7
Cc1ccsc1CN(C(=O)c1ccc(Br)cc1)C1CCS(=O)(=O)C1 (stereo not drawn) | . | . | . | / | . | /
CC(C)Cn1cc(C(=O)N2CCOCC2)c2c3ccccc3n(C)c2c1=O | . | . | . | . | 16µM | .
O=C(COC(=O)COc1ccc(Br)cc1)NC1CCCC1 | . | . | . | . | . | .
O=C(CN1CCc2ccccc2C1)Nc1ccccc1N1CCCCCC1 | ? | ? | . | -53.9 | . | .
Cc1sc2ncnc(SCC(=O)N(C(C)C)C(C)C)c2c1C | . | . | . | . | . | .
COc1ccc(C(CC(=O)Nc2cc(C)ccn2)N2Cc3ccccc3C2=O)cc1 (stereo not drawn) | ? | 13µM | . | . | . | .
O=C(NCc1ccccc1)c1ccc2nnsc2c1 | . | . | . | . | / | .
COc1ccc(/C=N/n2c(=O)[nH]c3c([nH]c4ccc(C)cc43)c2=O)cc1CN1CCOCC1 | ? | ? | . | . | ? | .
COc1ccc(-c2ccnc3nc(-n4cccc4)nn23)cc1 | . | . | . | . | 28.2µM | .
COc1cccc(OCC(O)CN2CCOCC2)c1 (stereo not drawn) | . | . | . | . | . | .
COc1ccc(C(C(=O)NC(C)(C)C)n2c(-c3ccc(-c4ccccc4)cc3)nc3ccccc32)cc1 (stereo not drawn) | ? | 13µM | . | . | . | .
CN(CC(=O)Nc1cc(Cl)ccc1C#N)C1CCS(=O)(=O)C1 (stereo not drawn) | . | . | . | . | . | .
CC(C)c1ccc(NC(=O)Cn2c(=O)n(Cc3nc(-c4ccccc4)no3)c(=O)c3cc4c(cc32)OCO4)cc1 | ? | ? | . | / | ? | /
NC(=O)N1N=C2/C(=C/c3ccccc3)CCCC2C1c1ccccc1 (stereo not drawn) | . | ? | . | . | / | -57
CCCCn1nc2cc(C(=O)NCC3CC3)ccc2c1OCC | ? | . | . | . | . | .
O=C(Cc1cccs1)Nc1nnc(SCc2ccc(C(F)(F)F)cc2)s1 | 14.6µM | ? | . | . | . | .
Cn1cccc1/C=C1\SC(=Nc2cccc(O)c2)NC1=O | 21µM | 21µM | . | . | . | .
O=C(Cc1ccc(OCCCc2ccccc2)cc1)NO | 11µM | 14µM | / | / | . | /
COc1ccc(C(=O)NCC(c2ccco2)N2CCc3ccccc3C2)c(OC)c1 (stereo not drawn) | 23.1µM | 8.2µM | . | . | . | .
Cc1ccc(CNC(=O)CSc2ncc3c(n2)-c2cc(Cl)ccc2N(C)S3(=O)=O)cc1 | ? | ? | . | / | . | /
COCCCNC(=O)Nc1cc(C(=O)NCc2ccc(OC)cc2)ccc1N1CCCC1 | . | . | . | / | . | /
COc1cc(C(=S)N2CCOCC2)cc(OC)c1OC(=O)c1ccccc1Cl | . | ? | . | . | . | .
CN(C)C(=O)C(OC(=O)c1ccc2ccccc2n1)c1ccccc1 (stereo not drawn) | . | . | . | . | / | .
COc1cccc(C(=O)NCC2(c3ccccc3)CCCC2)c1 | ? | 14.6µM | . | . | / | ?
CCOC(=O)c1ccc(S(=O)(=O)NCCNCc2ccccc2)cc1 | ? | ? | . | . | / | -76
CCN(CC)CC(=O)c1c(N)n(Cc2ccccc2)c(=O)n(C)c1=O | . | . | . | . | / | .

Bioassay records as filed in PubChem.
